Source: PubChem
G9a inh: blocks human histone lysine methyltransferase G9a; Q96KQ7; G9a H3K9 monomethylation, AlphaScreen, 2 h; Potency, µM (highest dose often 102 µM), inactives show at the highest dose activity, negative = inhibition, most hits filed as inhibitors; 350,000 tested, 8.8% active; note: potency is the fitted concentration of half-maximal effect; nearly all actives have a fitted effect of over 75% in size
Target sequence (Q96KQ7 913-1193 limits assumed): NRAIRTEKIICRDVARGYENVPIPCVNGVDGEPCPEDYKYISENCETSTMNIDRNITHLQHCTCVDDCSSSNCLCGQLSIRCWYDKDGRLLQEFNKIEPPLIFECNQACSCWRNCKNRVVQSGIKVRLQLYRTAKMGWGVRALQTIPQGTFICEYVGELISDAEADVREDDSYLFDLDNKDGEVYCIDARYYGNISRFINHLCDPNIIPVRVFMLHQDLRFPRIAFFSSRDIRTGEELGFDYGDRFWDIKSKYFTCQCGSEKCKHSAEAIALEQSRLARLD
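Step 1: enzyme (final 20 nM) with compound, 15 min RT. Step 2: substrate peptide 500 nM and SAM 20 uM, 2 h RT. Step 3: anti-H3K9me1 antibody and AlphaScreen beads, 10 min, then plate read.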
Coupling enz: counter-screen for Giardia aldolase inhibitors: coupling enzyme system. coupling enzyme system counterscreen, AmpLite Red fluorescence. activity change, negative = inhibition, % at 58.2 µM, hits read low. 290,000 tested, 0.67% active. AID 2472; in the data active = activity change below about -30%
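Fluorescence at 525 nm excitation and 598 nm emission measured inhibition of the coupled detection system without aldolase. Compounds (at 57.5 uM final) were preincubated 10 min at room temperature with coupling enzyme reagent before a 20 min substrate/AmpLite Red step.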
Tau fibril ThT: blocks human tau fibril formation measured by thioflavin T | 270,000 tested, 2.1% active | AID 1460 | recombinant tau K18 P301L, heparin-induced fibrillization, ThT fluorescence | Potency, µM (highest dose often 57.4 µM), for inactives: at the top dose activity, negative = inhibition, actives largely listed as inhibitors | P10636; note: potency is the fitted concentration of half-maximal effect; nearly all actives have a fitted effect of over 55% in size
Target sequence (P10636 561-689 P618L limits assumed): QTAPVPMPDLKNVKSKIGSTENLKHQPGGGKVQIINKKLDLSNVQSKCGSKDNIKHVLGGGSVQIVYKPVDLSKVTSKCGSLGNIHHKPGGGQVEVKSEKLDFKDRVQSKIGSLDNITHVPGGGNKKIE
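Heparin-induced fibrillization of the P301L-mutant K18 repeat-domain fragment of human tau was followed by ThT binding in quantitative high-throughput format.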
Tau fluor counter: counter-screen for tau fibril formation inhibitors. tau K18 P301L Alexa594 fluorescence, heparin fibrillization. Potency, µM (titrated, usually from 57.7 µM), for the others: top-dose activity change, negative = decrease. 280,000 tested, 0.93% active. AID 1463; note: potency is the fitted concentration of half-maximal effect; nearly all actives have a fitted effect of over 55% in size
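Human tau K18 P301L (15 uM unlabeled, 0.24 uM Alexa 594-labeled) in 100 mM sodium acetate pH 7 with 20 uM heparin, 6 hr at 37 C. ThT 30 uM added, 1 hr ambient; Alexa 594 FP and total fluorescence read at 555/632 nm.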
Tau FP inhib: inhibitors of human tau fibril formation; P10636; K18 P301L tau heparin fibrillization, Alexa594 FP, 6 h; Potency, µM (highest dose often 57.7 µM), for the others: at the highest dose activity, negative = inhibition, actives largely listed as inhibitors; 280,000 tested, 0.39% active; AID 1468; note: potency is the fitted concentration of half-maximal effect; nearly all actives have a fitted effect of over 55% in size
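Heparin (20 uM) drove fibril formation of recombinant tau K18 P301L, 15 uM unlabeled with 0.24 uM Alexa 594 label, for 6 hr at 37 C in 100 mM sodium acetate pH 7. Fluorescence polarization (555/632 nm) read 1 hr after 30 uM ThT.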
Sfp PPTase inh: inhibitors of Bacillus subtilis Sfp phosphopantetheinyl transferase; AID 1490; Potency, µM, for inactives: largest response in the series, negative = inhibition, most hits filed as inhibitors; Biochemical Sfp PPTase activity, qHTS; 310,000 tested, 3.5% active; Q9F4F7;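 note: the enzyme is Sfp with the accession as filed and its product quenches rhodamine fluorescence; potency is the fitted concentration of half-maximal effect; 0% = enzyme reaction without inhibitor and -100% = no enzyme wells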
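After 15 min at room temperature with compound, 15 nM Sfp received 5 uM rhodamine-CoA plus 12.5 uM BHQ-2-ybbR (50 mM Hepes pH 7.6, 10 mM MgCl2). Rate came from the fluorescence difference over 30 min, ex 525/em 598 nm.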
Numbers without * were called inactive; ? = inconclusive; / = not tested or not shown; ! = not active in a repeat; [ ] = remark or other dose. In the library only some 11% were active in any assay of this set; here they are far more common. Unless noted, calls come from the whole dose curve; as a rule, active = well fitted curve in the direction sought with a large enough effect; inconclusive = small, poorly fitted or top-dose-only effect, or another doubt; inactive = no such curve, though single readings can be large; an effect the other way counts as inactive or inconclusive. Unless noted, % is set by controls: 0 for no effect and ±100 for the full control effect.

SMILES | G9a inh | Coupling enz | Tau fibril ThT | Tau fluor counter | Tau FP inhib | Sfp PPTase inh
CCCCNC(=O)c1cc(-c2ccc(OC)cc2)nc2n[nH]c(-c3cccc([N+](=O)[O-])c3)c12 | 8%[59 µM] | / | -3% | -15% | -6% | /
COCCCNC(=O)C(Cc1ccccc1)NS(=O)(=O)c1ccc2c(c1)c(=O)n(C)c(=O)n2C (centres undefined) | 10%[12.7 µM] | 4 | 4% | 2% | -1% | 1%
O=C1[C@@H]2CSC(c3ccc(Cl)cc3)N2C(=O)N1c1ccccc1 (some centres undefined) | 23%[59 µM] | / | -4% | -21% | 2% | /
Cc1nc(N2CCOCC2)c2c(C(=O)N3CCN(c4ccccc4F)CC3)c(C)oc2n1 | -30%[59 µM] | / | 3% | -6% | -14% | /
Cc1ccc(C)c(Cn2c3ccccc3c3cnn(CC(=O)NC4CCCCCC4)c(=O)c32)c1 | 1%[59 µM] | / | 8% | 3% | -4% | /
O=C(CCNC(=O)c1ccc(Br)cc1)Nc1cccc(S(=O)(=O)N2CCCC2)c1 | 45µM* | / | / | / | / | /
CC#CCN1c2ccccc2[C@]23C[C@@H](C(=O)OC)N(S(=O)(=O)CCCC)C2=NC(C(=O)OC)=C(C(=O)OC)[C@H]13 | / | 3 | ? | -19%[11.6 µM] | 5%[11.6 µM] | -11%
O=C(c1ccccc1)c1ccc2nc(-c3ccc(NC(=O)c4ccccc4Br)cc3)[nH]c2c1 | 7%[59 µM] | 2 | ? | ? | ? | 37%
COc1cccc(C(=O)C(C#N)=C(SC)SC)c1 | 40µM* | 1 | 25µM* | -19% | ? | 4µM*
Cc1ccc2cc3cc(C(=O)N(C)c4ccccc4C)oc3nc2c1 | -5%[59 µM] | / | ? | -9% | 3% | /
CCCCc1nc2c(c3c1C[C@H](C)OC3)CN(S(=O)(=O)c1ccccc1C(=O)OC)CC2 | / | -1 | 4%[11.5 µM] | -6%[11.6 µM] | 6%[11.6 µM] | -22%
C[C@@H](N)C1CCC(C(=O)Nc2ccncc2)CC1 (some centres undefined) | 30µM*! | 0 | -2% | -3% | 4% | 19%
CCN1C=C(Cc2ccccc2C)C2=C(C1)C(c1ccccc1C)C(C#N)=C(N)O2 (centres undefined) | 14µM* | -6 | ? | -13% | -9% | -26%
Cc1sc2nc(SCC(=O)N3CCOCC3)[nH]c(=O)c2c1-c1ccccc1 | 45µM* | 3 | / | / | / | -17%
O=C(O)CNC(=O)CC1S/C(=N/N=C2/NC(=O)CS2)NC1=O (centres undefined) | 28µM* | 0 | ? | -10% | -3% | 32µM*
O=C1CC(c2ccco2)c2ccc3ccccc3c2N1 (centres undefined) | 50µM* | -5 | -3% | 2% | 1% | -4%
Cc1cccc(NS(=O)(=O)c2ccc(-c3ccc(=O)[nH]n3)o2)c1 | -21% | 0 | / | / | / | 3%
Cc1nc(NCc2ccco2)c(C#N)c2c1COC(C)(C)C2 | 3%[59 µM] | 3 | -17% | -13% | 4% | 20%
COc1ccc2c(c1)c(=O)c(C(=O)c1ccc(F)cc1)cn2CC(=O)Nc1ccc2c(c1)OCO2 | 12%[59 µM] | / | ? | -27% | -11% | /
COc1cc(OC)c(C(=O)/C=C/c2ccccc2)c(O)c1O | -16%[12.7 µM] | 6 | 13µM* | -28% | 5% | -21%
CN(C)CCNc1ncnc2c1sc1nc(-c3ccccc3)c3c(c12)CCCC3 | ? | -6 | ? | -5% | ? | 35µM*
CCOCCCNCc1cccc(OC)c1 | 4µM* | 0 | -5% | -7% | -11% | -15%
Cc1ccc2cc(CN(Cc3ccc(F)cc3)Cc3nnnn3C3CCCC3)c(=O)[nH]c2c1 | 14µM* | 2 | -9% | -18% | 6% | 22µM*
C[C@@H]1C(=O)N(S(=O)(=O)c2ccccc2[N+](=O)[O-])[C@H]1c1ccc(-c2ccccc2)cc1 | / | 14 | / | / | / | 16%
O=C(COc1ccc(/C=N/NS(=O)(=O)c2ccccc2)cc1)N1CCOCC1 | 40µM* | -1 | -6% | -4% | -4% | -12%
SMILES | G9a inh | Coupling enz | Tau fibril ThT | Tau fluor counter | Tau FP inhib | Sfp PPTase inh
CCn1c(Oc2ccc(F)cc2F)nc2c1c(=O)n(C)c(=O)n2C | -1%[59 µM] | / | -10% | -13% | -8% | /
COCc1cc(C)nc(OCC(=O)N/N=C/c2ccc(-c3cccc([N+](=O)[O-])c3)o2)c1C#N | 50µM* | / | ? | -26% | 10% | -10%
CCCCC(=O)NNC(=S)NC(=O)CCC | 10µM* | -12 | ? | -12% | -8% | 79µM*
CCCCCCCCCCCCOCCOCCOCCOCCO | 19%[59 µM] | 0 | ? | -11% | 9% | 4%
CCOC(=O)[C@@H]1[C@H]2COc3cc(OC)ccc3[C@H]2N2C(=O)N(c3ccc(C)cc3)C(=O)[C@@]12C | ? | 0 | / | / | / | 17%
CCCCn1c(SCC(=O)c2cc(OC)ccc2OC)nc2cc(S(N)(=O)=O)ccc21 | ? | 0 | -10% | -12% | -12% | -9%
CCOC(=O)COn1c(=O)c(-c2cccs2)[n+]([O-])c2ccccc21 | ? | -9 | -13% | -15% | -3% | 10µM*
N#CC1=C(N)C2=CCCC[C@H]2[C@H](c2ccc(Br)cc2)C1(C#N)C#N | ? | -23 | 14µM* | ? | ? | 7.1µM*
COc1ccc(/C(C)=N/NC(=S)Nc2cc(C)ccc2C)cc1 | 35µM* | -2 | ? | -28% | 4% | -14%
c1ccc(NCc2cccnc2)cc1 | 45µM* | 2 | -13% | -13% | -2% | 17%
CCN1C(=O)C(CC(=O)Nc2ccc(OC)cc2)N(Cc2ccc3c(c2)OCO3)C1=S (centres undefined) | 11%[59 µM] | -13 | -8% | -28% | 4% | -24%
Cc1cccc(N(Cc2cc(=O)[nH]c3ccccc23)C(=O)C(C)C)c1 | 9% | 6 | -9% | -6% | 1% | 23%
NC(=O)NC(=O)CC1S/C(=N/N=C2\CSC(=O)N2)NC1=O (centres undefined) | 0.79µM* | -5 | ? | 1% | -18% | 11µM*
O=C(O)C(Cc1c[nH]c2ccccc12)N1C(=O)C2C3c4ccccc4C(c4ccccc43)C2C1=O (centres undefined) | 25µM* | -2 | -8% | -2% | 1% | 20%
CC(C)c1onc(-c2c(Cl)cccc2Cl)c1COc1ccc(/C=C/c2cccc(C(=O)O)c2)c(Cl)c1 | / | 12 | / | / | / | -28%
Cc1cc(C)c(NC(=O)c2sc3nc4c(cc3c2N)C(=O)CC(C)(C)C4)c(C)c1 | 45µM* | 0 | -11% | -4% | -3% | -14%
Cc1ccc(CNC(=O)CCS(=O)(=O)c2ccc(Br)cc2)cc1 | 8.9µM* | 5 | -5% | -11% | 2% | 22%
COCCN(C(=O)C1CCN(C(=O)c2ccccc2C)CC1)c1c(N)n(CC(C)C)c(=O)[nH]c1=O | 1.6µM* | / | / | / | / | /
